From the supplement of paper PMC10105736

Tests used:
Assay in all cases: MAPPIT interaction score (arbitrary units); higher = stronger binary interaction signal, active = hit call of the paper;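 active = MAPPIT score above the 99th percentile of random reference set scores in the same batch; inactive = at or below it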
[1] = target: ATPCL; conditions: MAPPIT configuration: N-N
Method: (§1)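 MAPPIT in HEK293T cells: Drosophila bait and prey ORFs (from the FlyBi ORF collection) were co-transfected in quadruplicate, with two wells stimulated by erythropoietin. Interaction-dependent JAK-STAT activation was read out with a STAT-responsive firefly luciferase reporter. Positive calls use the 99th percentile of random reference set (RRS) scores within each batch […]. Batches Dvs01 and Dvs02 used the N-N configuration and Dvs04 the N-C configuration. Pairs come from FlyBi screens, CuraGen, DPiM, Finley Y2H, Lit-BM-16, Lit-BS-16 and RRS.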

[2] = target: Cka; conditions: MAPPIT configuration: N-N; pair source set: Curagen_low_conf
Method: as §1

[3] = target: CycK; conditions: MAPPIT configuration: N-N; pair source set: Finley_Y2H
Method: as §1

[4] = target: Dsp1; conditions: pair source set: RRS
Method: as §1

[5] = target: Fkbp12; conditions: MAPPIT configuration: N-N; pair source set: Lit-BS-16
Method: as §1

[6] = target: dod; conditions: MAPPIT configuration: N-N; pair source set: screen_1
Method: as §1

[7] = target: eIF4E3; conditions: MAPPIT configuration: N-N; pair source set: Curagen_high_conf
Method: as §1

[8] = target: 14-3-3zeta; conditions: pair source set: Lit-BM-16
Method: as §1

[9] = target: par-1; conditions: pair source set: Lit-BM-16
Method: as §1

[10] = target: yki; conditions: MAPPIT configuration: N-N; pair source set: Lit-BM-16
Method: as §1

[11] = target: AP-2alpha; conditions: MAPPIT configuration: N-N; pair source set: DPIM
Method: as §1

[12] = target: CG9667; conditions: MAPPIT configuration: N-N; pair source set: DPIM
Method: as §1

[13] = target: 14-3-3epsilon; conditions: MAPPIT configuration: N-N; pair source set: Lit-BM-16
Method: as §1

[14] = target: CG5174; conditions: MAPPIT configuration: N-N; pair source set: Curagen_low_conf
Method: as §1

[15] = target: LamC; conditions: MAPPIT configuration: N-N; pair source set: DPIM
Method: as §1

[16] = target: mon2; conditions: MAPPIT configuration: N-N; pair source set: Curagen_low_conf
Method: as §1

[17] = target: sol; conditions: MAPPIT configuration: N-N; pair source set: Curagen_low_conf
Method: as §1

[18] = target: tral; conditions: MAPPIT configuration: N-N; pair source set: Lit-BS-16
Method: as §1

Measured: MAPPIT interaction score
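Further: HEK293T cells with Epo stimulation, STAT-responsive firefly luciferase reporter, fold induction versus unstimulated cells divided by the larger fold induction of two negative controls lacking either bait or prey.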

B1: PAN3 (protein)
chain: MCSTYGLLSFEFSDTAAMDPIFFSPTNGIPSESKLATYMNRQNVATPSGYGLNNGFSLLNLDSPLNKKSQVTPQSPEFIPTRLGSTPNFYAPYHNAPMQLSNGLNGVNGLTAAAAAAAAAAAAAAAAVPSSTSSASSASVTISKTANGGASMLALQKTASIASVTIAQQQPQHPQKQQQHPPSVGGGAVSAASAPIAISGAPPNPAAAPFVSSMSAQTPLKGRGAMMRQESPTAAMISGAGPGEKSPPHGMTPHGASPIPSALPTSVHQENVGGTIYFYPTANAQNSQPVVNSMVVDGTHPALHGVSAVAPMSAGVPAAMMYTGHVYPGPSSNVVTMQPKTLLESAFFMPDEMRAEVLARNEISNLIMDAAEAAQHALPLEVENYHALYPLEPPAQPLHAKLTFPATTYRATHNTTGYKYCLRRIHGFRLQSTKCMTLVEMWKKLQHTNVVQLREVFTTKAFGDNSLVLVYDYHPGSQTLLAKYFTPAPETNGYTDPFQGEARPFSHKSNMQRTSNGPLLPEATIWSIIMQLTAGLKAIHHAGLACKVLDPTKIIVTGKRVRFSSCCISDITQFDPNASNPLALVNMHQQDDLTALGRLVLALACRCLQSVQRDNVQSSIDMVTRNYSTDLRNFIVYLFTTNNRRSVTDLMPMIGARFYTQLDALQSKIDMQEDELAKEMENGRLYRILVKLNSINERPDFNLDCTWSETGDRYMLKLFRDYLFHSVTEDGRPWLDHAHIVQCLNKLDAGSIERVQLMSRDEQSVLIVSYAELKNCLENAFSELMSSAAN
inactive: [1]; pair source set: Curagen_high_conf 0.129 | [1]; pair source set: Lit-BS-16 0.112 | [2] -0.663 | [4]; MAPPIT configuration: N-C 0.178 | [4]; MAPPIT configuration: N-N -0.667 | [5] 1.71
active: [3] 3.73 | [6] 2.85 | [7] 2.53

B2: 14-3-3epsilon (protein)
chain: MTERENNVYKAKLAEQAERYDEMVEAMKKVASMDVELTVEERNLLSVAYKNVIGARRASWRIITSIEQKEENKGAEEKLEMIKTYRGQVEKELRDICSDILNVLEKHLIPCATSGESKVFYYKMKGDYHRYLAEFATGSDRKDAAENSLIAYKAASDIAMNDLPPTHPIRLGLALNFSVFYYEILNSPDRACRLAKAAFDDAIAELDTLSEESYKDSTLIMQLLRDNLTLWTSDMQAEEVDPNAGDGEPKEQIQDVEDQDVS
inactive: [8]; MAPPIT configuration: N-C 1.51 | [9]; MAPPIT configuration: N-C -0.702 | [9]; MAPPIT configuration: N-N -0.144 | [10] 0.198
active: [8]; MAPPIT configuration: N-N 4.99

B3: CG10417 (protein)
chain: MGAYLSHPKTDKTSTDQFNELLAVGASSMQGWRNSQEDAHNSILNFDNNTSFFAVYDGHGGAEVAQYCADKLPHFLKNLETYKNGQFEVALKEAFLGFDKTLLDPSIVSILKILAGEHNFVDAEADDYEEEDLAELQEESNLPLNEVLEKYKGLPQKKDLDLKSSDHKENFKMRSPYFRGRRAAALAAEATNKAVMDPSAKPDGSSTSAAAAAAALSADGVANSRNPSNVVNPMAGADSNTTTSINDLSTKNAALKDDSVNDQNEGSNGTDFKHTLVSSSNKKLFATGSNDMTELNQSSKNEFTNSSTSKEFERNINSSQDDEFTDDDADYEENDNVKSPDTSSAESSDCTENDDDGDEDGNEDSDEEETDEDQMANDNFCANMIEEPGKDSGCTAVVCLLQGRDLYVANAGDSRCVISRSGQAIEMSIDHKPEDDEEASRIIKAGGRVTLDGRVNGGLNLSRALGDHAYKTNVTLPAEEQMISALPDIKKLIITPEDEFMVLACDGIWNYMSSEEVVEFVRCRLKDNKKLSTICEELFDNCLAPNTMGDGTGCDNMTAVIVQFKKKLQELQSTIPPNQTEDKLLKTSENVSHSLNDQSASKRCASQNADADDEILEKNNSKRLKTDLEQENIKDRTPSPSNQNEDPTQKAIKEVTIIVSSS
inactive: [11] 0.508 | [12] 0.00387

B4: 14-3-3zeta (protein)
chain: MSTVDKEELVQKAKLAEQSERYDDMAQAMKSVTETGVELSNEERNLLSVAYKNVVGARRSSWRVISSIEQKTEASARKQQLAREYRERVEKELREICYEVLGLLDKYLIPKASNPESKVFYLKMKGDYYRYLAEVATGDARNTVVDDSQTAYQDAFDISKGKMQPTHPIRLGLALNFSVFYYEILNSPDKACQLAKQAFDDAIAELDTLNEDSYKDSTLIMQLLRDNLTLWTSDTQGDEAEPQEGGDN
inactive: [14] 0.738 | [15] 0.222 | [16] 0.305 | [9]; MAPPIT configuration: N-C -0.258 | [9]; MAPPIT configuration: N-N -0.148 | [17] 1.59 | [18] 0.0264
active: [13] 3.94
